Compound activity from PubChem.
Compounds with a hit are over-represented: about 3.3% of the library has one in this group of screens.
PRMT1 FP inh: inhibitors of human PRMT1. Q99873. recombinant PRMT1, activity-based probe fluorescence polarization. inhibition, % at 2.79 µM. actives 1.3% (n = 370,000);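 active = inhibition above about 21% made by adding two undisclosed values, limit read from the data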
UHRF1 binding: blocks human UHRF1 binding to methylated DNA; Q96T88; UHRF1 binding to methylated oligo, TR-FRET; inhibition, % at 4.4 µM; actives 0.75% (n = 370,000); in the data active = inhibition above about 21%;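 also: UHRF1 SRA domain binding a hemimethylated CpG hairpin DNA probe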
Target sequence (Q96T88 whole entry, looked up, the tested form may be a part): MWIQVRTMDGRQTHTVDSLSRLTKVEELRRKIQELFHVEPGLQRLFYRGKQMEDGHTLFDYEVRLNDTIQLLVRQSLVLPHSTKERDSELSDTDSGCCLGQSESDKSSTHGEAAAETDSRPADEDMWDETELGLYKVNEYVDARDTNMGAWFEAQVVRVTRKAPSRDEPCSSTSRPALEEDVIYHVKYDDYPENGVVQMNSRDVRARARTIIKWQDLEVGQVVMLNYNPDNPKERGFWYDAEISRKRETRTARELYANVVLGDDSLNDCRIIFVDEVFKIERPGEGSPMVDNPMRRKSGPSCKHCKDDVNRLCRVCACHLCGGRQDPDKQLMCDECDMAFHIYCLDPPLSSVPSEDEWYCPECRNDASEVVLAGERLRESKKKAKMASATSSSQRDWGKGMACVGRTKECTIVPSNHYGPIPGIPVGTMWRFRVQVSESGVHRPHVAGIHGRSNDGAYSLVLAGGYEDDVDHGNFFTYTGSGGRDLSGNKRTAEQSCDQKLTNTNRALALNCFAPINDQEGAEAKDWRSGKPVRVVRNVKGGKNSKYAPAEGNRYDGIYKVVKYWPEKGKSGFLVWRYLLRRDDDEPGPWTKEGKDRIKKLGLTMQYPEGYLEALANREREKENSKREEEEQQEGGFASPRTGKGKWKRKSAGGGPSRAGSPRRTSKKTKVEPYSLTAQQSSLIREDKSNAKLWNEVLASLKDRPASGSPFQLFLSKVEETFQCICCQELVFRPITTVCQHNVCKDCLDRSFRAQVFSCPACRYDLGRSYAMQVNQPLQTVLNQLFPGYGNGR
M18AAP inhibitor: PfM18AAP enzyme inhibition. actives 1.2% (n = 290,000). recombinant PfM18AAP, H-Glu-NHMec fluorogenic cleavage. inhibition, % at 7.35 µM. AID 1822;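 active = inhibition above the campaign mean inhibition over all tested compounds plus 3 SD, cut at about 28% in these data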
PfG6PD inh: PfG6PD (Plasmodium falciparum) enzyme inhibition; inhibition, % at 20 µM; PfGluPho enzyme, NADPH resazurin-diaphorase fluorescence; actives 0.78% (n = 350,000); AID 504690;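 active = inhibition reaching at least a set limit at 20 µM in the primary screen, cut at about 59% in these data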
MBD2 inh: blocks human MBD2 binding to methylated DNA; inhibition, % at 4.4 µM; TR-FRET, MBD2 binding to methylated oligonucleotide; Q9UBB5; actives 0.31% (n = 370,000); in the data active = inhibition above about 13%
PfGluPho conf: confirmation of Plasmodium falciparum G6PD inhibitors. shares compounds with PfG6PD inh. AID 504753. inhibition, % at 20 µM. actives 34% (n = 2,400). recombinant PfGluPho, NADPH-diaphorase-resazurin fluorescence;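 active = inhibition of at least 50% at 20 µM in any single replicate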
Diaph ctr 10uM: counter-screen for P. falciparum G6PD inhibitors: diaphorase inhibitors, oxidizers; inhibition, % at 20 µM; shares compounds with PfG6PD inh; diaphorase-coupled resazurin reduction, fluorescence, NADPH 10 uM; AID 504862; actives 39% (n = 820);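 active = average inhibition reaching 50% or more with the compound at 20 µM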;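 also: resorufin red fluorescence formed as diaphorase reduces resazurin using NADPH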
Diaph ctr 30uM: inhibits diaphorase or oxidizes, flagging false PfG6PD hits; inhibition, % at 20 µM; shares compounds with PfG6PD inh; Diaphorase/resazurin coupled assay, resorufin fluorescence, 30 uM NADPH; actives 29% (n = 820);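 active = inhibition averaging 50% or more, tested at 20 µM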
Of the large screens only hits and unclear results are named; the others gave an inactive call (follow-up assays come after a bar, where shown).

CC(=O)N(C)c1ccc(N=Cc2cc3c(cc2[N+](=O)[O-])OCO3)cc1	none (no result: M18AAP inhibitor)
CC1N(C)c2cccc3cccc(c23)N1C	PfG6PD inh 69 | PfGluPho conf 53 | Diaph ctr 10uM inactive | Diaph ctr 30uM inactive
COc1ccc(CC(=O)NCC(=O)N/N=C/c2sccc2C)cc1	none
CCCCNc1cccc2c1S(=O)(=O)N[C@@H](Cc1ccccc1)CO2	none (no result: M18AAP inhibitor, PfG6PD inh)
CC1=CC(=Nc2c(C)n(C)n(-c3ccccc3)c2=O)C=C(C)C1=O	PfG6PD inh 72 | PfGluPho conf 57 | Diaph ctr 10uM 64 | Diaph ctr 30uM 69
CN(C)C1CN(Cc2cn(Cc3cccc(Cl)c3)nn2)S(=O)(=O)C1 (stereo not drawn)	none (no result: M18AAP inhibitor, PfG6PD inh)
O=C(N=C1SC2CS(=O)(=O)CC2N1c1c(Cl)cccc1Cl)C1CC1 (stereo not drawn)	none
Cc1ccc(/C=N/NC(=O)CCCOc2ccc(Cl)cc2Cl)cc1	PfG6PD inh 67 | PfGluPho conf inactive
O=C(N[C@H](C(=O)N1CCC[C@H]1C(=O)NC1CCCC1)C1CCCCC1)c1nccs1	none (no result: M18AAP inhibitor, PfG6PD inh)
CSc1ccc(S(=O)(=O)NCC(=O)OCC(=O)N(C)C2CCCCC2)cc1[N+](=O)[O-]	none (no result: M18AAP inhibitor)
CCNc1cc2c(cc1O)CCC1C2CCC2(C)C(O)CCC12 (stereo not drawn)	PfG6PD inh 80 (no result: M18AAP inhibitor) | PfGluPho conf 50 | Diaph ctr 10uM inactive | Diaph ctr 30uM inactive
COC(=O)/C(=N/Nc1ccc(C)cc1)N1CCCc2ccccc21	PfG6PD inh 76 | PfGluPho conf inactive
CCOC(=O)/C(=C\c1cccnc1)C(=O)c1cc(C(C)=O)c(Nc2ccccc2)s1	PfG6PD inh 66 (no result: PRMT1 FP inh, UHRF1 binding, MBD2 inh) | PfGluPho conf inactive
[O-]/[N+](=C\c1ccccc1)c1ccc(Br)cc1	PfG6PD inh 84 (no result: M18AAP inhibitor) | PfGluPho conf 91 | Diaph ctr 10uM 72 | Diaph ctr 30uM inactive
CCn1c(=O)n(CC)c2cc(N3CCCC3)c(NC(=O)c3cccc(OC)c3)cc21	none
Cc1ccc(Cc2c(-c3ccc(C)cc3)nc3ccc(Cl)cn23)cc1	PfG6PD inh 77 (no result: M18AAP inhibitor) | PfGluPho conf inactive
CC(C)N(C)C1=CC(=O)C(N(C)C(C)C)=CC1=O	PfG6PD inh 67 (no result: M18AAP inhibitor) | PfGluPho conf inactive
CC(OC(=O)CSc1ccc([N+](=O)[O-])cc1)C(=O)NCc1ccccc1 (stereo not drawn)	PfG6PD inh 66 (no result: PRMT1 FP inh, UHRF1 binding, M18AAP inhibitor, MBD2 inh) | PfGluPho conf inactive
Cc1cc(OCCn2nc(C(=O)O)c3ccccc3c2=O)ccc1C(C)C	PfG6PD inh 79 | PfGluPho conf inactive
O=C(Nc1ccccc1)N(O)c1ccc(Cl)cc1	PfG6PD inh 87 | PfGluPho conf inactive
O=C(Nc1ccccn1)c1cc2ccccc2cc1O	PfG6PD inh 67 (no result: PRMT1 FP inh, UHRF1 binding, MBD2 inh) | PfGluPho conf inactive
COc1cccc(C(=O)Nc2nnc(S(=O)(=O)N3CCCC3)s2)c1	PfG6PD inh 93 | PfGluPho conf 71 | Diaph ctr 10uM 58 | Diaph ctr 30uM 51
CN1C(=O)CSc2ccc(NC(=O)N3CCc4ccccc43)cc21	PfG6PD inh 87 | PfGluPho conf 60 | Diaph ctr 10uM inactive | Diaph ctr 30uM inactive
COC(=O)/C(=N/Nc1ccccc1)N1CCCc2ccccc21	none | PfGluPho conf inactive
Cc1nc2ccccn2c1C(=O)/C=C/c1ccc(F)cc1	none
CCCn1cc(CCC(=O)Nc2ccc(Oc3cccnc3)cc2)c2ccccc21	none (no result: M18AAP inhibitor, PfG6PD inh)
COc1ccccc1/C=N/NC(=O)c1ccccc1Cl	none
CCCCNC(=O)CCCCC(=O)N/N=C/c1cccc(Cl)c1	PfG6PD inh 65 | PfGluPho conf inactive
CCC(=O)Nc1ccc(N2CCOCC2)c(S(=O)(=O)Nc2ccc(Cl)cc2)c1	UHRF1 binding 45, PfG6PD inh 61 (no result: M18AAP inhibitor) | PfGluPho conf inactive
NC(=S)NN=Cc1nccc2ccccc12	PfG6PD inh 80 (no result: M18AAP inhibitor) | PfGluPho conf inactive
O=C(NCc1ccc(C(=O)NCC2CCCO2)cc1)c1cccc(Br)c1 (stereo not drawn)	none (no result: M18AAP inhibitor, PfG6PD inh)
CCc1ccc(S(=O)(=O)/N=C2\C=C(Nc3ccc(O)cc3)C(=O)c3ccccc32)cc1	PfG6PD inh 94 (no result: PRMT1 FP inh, UHRF1 binding, MBD2 inh) | PfGluPho conf inactive
CCOC(=O)C1CC(=O)c2ccccc2C1c1ccccc1 (stereo not drawn)	none (no result: M18AAP inhibitor)
O=C1C(c2ccccc2)=[N+]([O-])c2ccccc21	PfG6PD inh 61 (no result: M18AAP inhibitor) | PfGluPho conf inactive
CC1CCCCC1NC(=O)C1CCC(CNS(=O)(=O)c2ccc3c(c2)C(C)(C)C(=O)N3C)CC1 (stereo not drawn)	none (no result: M18AAP inhibitor, PfG6PD inh)
CC/C(Cc1ccccc1)=N/NC(=O)c1cccc(Br)c1	none
COC(=O)CCC(=O)Nc1sc(Cc2ccccc2)c(C)c1C(N)=O	PRMT1 FP inh 24, PfG6PD inh 75 | PfGluPho conf 63 | Diaph ctr 10uM inactive | Diaph ctr 30uM inactive
O=C(N/N=C/c1ccc(Cl)cc1)Nc1ccccc1	none
Cc1cc2ncn(/N=C/c3ccc(-c4ccccc4)o3)c2cc1C	PfG6PD inh 73 | PfGluPho conf inactive
Cc1ccc(NC(=O)Cn2nnc(-c3ccccc3F)n2)cc1C	none (no result: M18AAP inhibitor, PfG6PD inh)
[O-][n+]1cccc2cccc(O)c21	none (no result: M18AAP inhibitor)
COc1ccc(C2C(C(=O)N3CCN(c4ccccc4C)CC3)CC(=O)N2c2ccc(OC)cc2)cc1 (stereo not drawn)	none (no result: M18AAP inhibitor, PfG6PD inh)
Fc1ccc(-c2nc3ccc(Cl)cn3c2Cc2ccccc2)cc1	PfG6PD inh 81 (no result: M18AAP inhibitor) | PfGluPho conf inactive
Nc1c(O)cccc1C(=O)O	PfG6PD inh 108 (no result: M18AAP inhibitor) | PfGluPho conf 80 | Diaph ctr 10uM inactive | Diaph ctr 30uM inactive
CN1CCN(C2CN(Cc3cn(Cc4cccc(C(F)(F)F)c4)nn3)S(=O)(=O)C2)CC1 (stereo not drawn)	none (no result: M18AAP inhibitor, PfG6PD inh)
Cc1ccc(Cc2c(-c3ccc(Br)cc3)nc3ccc(Br)cn23)cc1	PfG6PD inh 67 (no result: M18AAP inhibitor) | PfGluPho conf inactive
Cc1ccc(/C=C/C(=O)Nc2sc(C)c(C)c2C(=O)OC(C)C)o1	PfG6PD inh 60 | PfGluPho conf inactive
CC(C)(C)Nc1nc(-c2ccc3c(c2)CCN3C(=O)C2CC2)cs1	PfG6PD inh 70 | PfGluPho conf inactive
CC(=O)C(Sc1ncnc2c1nnn2-c1ccc(F)cc1)C(=O)N(C)C (stereo not drawn)	PfG6PD inh 62 | PfGluPho conf inactive
CCOC(=O)c1c(C)[nH]c(C)c1C(=O)COC(=O)c1cccs1	PfG6PD inh 60 (no result: M18AAP inhibitor) | PfGluPho conf inactive
C[C@H]1[C@@H]2C[C@@]3(O[C@H](c4ccccn4)N=C3C[C@@H]1c1ccccc1)N(Cc1ccncc1)C2=O	none (no result: M18AAP inhibitor, PfG6PD inh)
CC(C)c1nc2oc3c(NCc4ccccn4)ncnc3c2c2c1COC(C)(C)C2	PfG6PD inh 65 (no result: M18AAP inhibitor) | PfGluPho conf inactive
O=[N+]([O-])c1ccc(O)c2ncccc12	PfG6PD inh 63 | PfGluPho conf inactive
O=C1N2CCc3ccccc3C2CS(=O)(=O)N1Cc1ccc(F)cc1 (stereo not drawn)	none (no result: M18AAP inhibitor, PfG6PD inh)
O=C(/N=C1\NC(=O)C(F)(C(F)(F)F)S1)NC1CCCCC1 (stereo not drawn)	PfG6PD inh 73 (no result: M18AAP inhibitor) | PfGluPho conf inactive
